Laboratory results reported in PubChem BioAssay (NCATS).
Inconclusive results are not listed. Calls of active or inactive are those of the source. Calls follow the shape of the dose curve; as a rule, active = well fitted inhibition curve with a large enough effect; inconclusive = small, poorly fitted or top-dose-only effect; inactive = flat fitted curve, though single readings scatter.

Columns and labels:
JCK = test: qHTS profiling for inhibitors of Plasmodium falciparum proliferation (AID 504749);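 also: 0% = DMSO vehicle and full inhibition = artemisinin control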; conditions: P. falciparum in erythrocytes, SYBR Green DNA, 72 h; series mostly up to 28.7 µM
Procedure, shortened: (§1)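 P. falciparum-infected erythrocytes (0.3% parasitemia, 2.5% hematocrit final) were exposed to compounds for 72 h at 37 C in 5% CO2, then lysed with SYBR Green buffer overnight at room temperature; parasite DNA fluorescence was normalized to artemisinin and DMSO controls.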

N140 = test: as above; conditions: P. falciparum in erythrocytes, SYBR Green DNA, 72 h; series mostly up to 28.7 µM
Procedure, shortened: as §1

P93_24 = test: as above; conditions: P. falciparum in erythrocytes, SYBR Green DNA, 72 h; series mostly up to 28.7 µM
Procedure, shortened: as §1

P94_40 = test: as above; conditions: P. falciparum in erythrocytes, SYBR Green DNA, 72 h; series mostly up to 28.7 µM
Procedure, shortened: as §1

PAD = test: as above; conditions: P. falciparum in erythrocytes, SYBR Green DNA, 72 h; series mostly up to 28.7 µM
Procedure, shortened: as §1

PC15 = test: as above; conditions: P. falciparum in erythrocytes, SYBR Green DNA, 72 h; series mostly up to 28.7 µM
Procedure, shortened: as §1

PC26 = test: as above; conditions: P. falciparum in erythrocytes, SYBR Green DNA, 72 h; series mostly up to 28.7 µM
Procedure, shortened: as §1

PC49 = test: as above; conditions: P. falciparum in erythrocytes, SYBR Green DNA, 72 h; series mostly up to 28.7 µM
Procedure, shortened: as §1

SC27B = test: as above; conditions: P. falciparum in erythrocytes, SYBR Green DNA, 72 h; series mostly up to 28.7 µM
Procedure, shortened: as §1

TAB109 = test: as above; conditions: P. falciparum in erythrocytes, SYBR Green DNA, 72 h; series mostly up to 28.7 µM
Procedure, shortened: as §1

TAB113 = test: as above; conditions: P. falciparum in erythrocytes, SYBR Green DNA, 72 h; series mostly up to 28.7 µM
Procedure, shortened: as §1

TAB165 = test: as above; conditions: P. falciparum in erythrocytes, SYBR Green DNA, 72 h; series mostly up to 28.7 µM
Procedure, shortened: as §1

W2 = test: as above; conditions: P. falciparum in erythrocytes, SYBR Green DNA, 72 h; series mostly up to 28.7 µM
Procedure, shortened: as §1

CRL-7250 = normal cell line; test: Cytotoxic Profiling of Annotated Libraries Using Quantitative High-Throughput Screening (AID 1296008); conditions: Five cell lines viability, CellTiter-Glo ATP luminescence, 48-72 h; max response: stronger effect = lower value; also: potency is read from the fitted curve at half-maximal effect; as to max response: % is scaled to controls: 0 for no effect and ±100 for the full control effect
Procedure, shortened: (§2)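 Compounds were pin-transferred onto cells and incubated 48 or 72 hr at 37 degree Celsius, 95% humidity. CellTiter-Glo was added, plates sat 10 min at room temperature, then ATP-coupled luminescence was imaged as the viability read-out.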

HEK293 = test: as above; conditions: Five cell lines viability, CellTiter-Glo ATP luminescence, 48-72 h; max response: stronger effect = lower value
Procedure, shortened: as §2

HaCat [1] = test: as above; conditions: Five cell lines viability, CellTiter-Glo ATP luminescence, 48-72 h; max response: stronger effect = lower value
Procedure, shortened: as §2

KB-3-1 = test: as above; conditions: Five cell lines viability, CellTiter-Glo ATP luminescence, 48-72 h; max response: stronger effect = lower value
Procedure, shortened: as §2

NIH3T3 = test: as above; conditions: Five cell lines viability, CellTiter-Glo ATP luminescence, 48-72 h; max response: stronger effect = lower value
Procedure, shortened: as §2

HACAT [2] = test: qHTS assay to identify novel small-molecules to repurpose for Merkel cell carcinoma treatment (AID 1296009); conditions: MCC and control cell lines, CellTiter-Glo viability, 72 h; at 44.8 µM (top of the series) unless noted
Procedure, shortened: (§3)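 Cells exposed to NPC (8-point) and MIPE (11-point) compound dilutions for 72 hr at 37 degree celsius; viability read by CellTiter-Glo luminescence, normalized to no-cell and DMSO in-plate controls.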

HEK293T = test: as above; conditions: MCC and control cell lines, CellTiter-Glo viability, 72 h; at 44.8 µM (top of the series) unless noted
Procedure, shortened: as §3
Also: nearly all actives have a fitted effect of over 60% in size.

N#Cc1c(N(CC(=O)O)CC(=O)O)sc(C(=O)O)c1CC(=O)O
inactive: outcome (JCK) | Potency (N140) | Potency (P93_24) | Potency (P94_40) | Potency (PAD) | outcome (PC15) | Potency (PC26) | outcome (PC49) | Potency (SC27B) | Potency (TAB109) | Potency (TAB113) | Potency (TAB165) | Potency (W2) | outcome (CRL-7250) | outcome (HEK293) | outcome (HaCat [1]) | max response (KB-3-1) -1.51% | max response (NIH3T3) -3.52% | outcome (HACAT [2]) | outcome (HEK293T)

Cc1cc2nc3c(=O)[nH]c(=O)nc-3n(CC(O)C(O)C(O)CO)c2cc1C (stereo not given)
inactive: outcome (JCK) | Potency (N140) | Potency (P93_24) | Potency (P94_40) | Potency (PAD) | outcome (PC15) | Potency (PC26) | outcome (PC49) | Potency (SC27B) | Potency (TAB109) | Potency (TAB113) | Potency (TAB165) | outcome (CRL-7250) | max response (HEK293) -3.68% | outcome (HaCat [1]) | max response (KB-3-1) 9.48% | outcome (NIH3T3) | outcome (HACAT [2])

Cn1cc(-c2ccc3nnc(Sc4ccc5ncccc5c4)n3n2)cn1
inactive: max response (CRL-7250) -0.0054% | outcome (HEK293) | max response (HaCat [1]) 1.95% | max response (KB-3-1) 3.63% | outcome (HEK293T)

COc1cc(N2CCN(C)CC2)ccc1Nc1nc(N)c(C(=O)c2c(Cl)cccc2Cl)s1
inactive: max response (CRL-7250) -21% | outcome (HaCat [1]) | max response (KB-3-1) -5.11% | outcome (HACAT [2])
active: Potency (HEK293) 23.5 µM

CN(C)CCN(C)C(=O)c1ccc(NC(=O)Nc2ccc(-c3nc(N4CCOCC4)c4ccn(CC(F)(F)F)c4n3)cc2)cc1
active: Potency (CRL-7250) 0.0662 µM | Potency (KB-3-1) 0.0015 µM | Potency (NIH3T3) 0.059 µM
inactive: max response (HEK293) -108%

Cc1ccc(C(=O)N(CCCN)[C@@H](c2oc3cc(Cl)ccc3c(=O)c2Cc2ccccc2)C(C)C)cc1
inactive: max response (CRL-7250) -26.7%
active: Potency (HEK293) 0.0662 µM | Potency (KB-3-1) 0.0008 µM
